# Assay outcomes deposited in PubChem BioAssay by several laboratories.
# The list is not random: actives were taken first. Their share in the collection is about 3.1%.
# PAX8 inh HTS – PAX8 transcriptional activity inhibition; RMG-I TPO-luciferase reporter, SteadyGlo, 24 h; inhibition, % at 12.6 µM; 360,000 compounds, 1.2% hits;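 active means mean replicate inhibition at least 60% with every replicate also reaching 60%; inconclusive means only one of the two criteria is met; inactive means mean below 60% and not all replicates reaching 60%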;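 further: luciferase light reporting Pax8 driven TPO promoter activity; plate controls were median of neutral control wells for no effect and mitoxantrone controls for full effect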
# TROY signal inh – blocks TROY-dependent signaling in reporter cells; 360,000 compounds, 0.98% hits; Q293 LMP1-TROYcd NF-kB luciferase reporter, 4 h; inhibition, % at 10 µM;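 active means compounds whose plate-normalised and pattern-corrected inhibition of the luciferase reporter signal at the single screening dose is 50% or more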
# EBV LMP1 NFkB – inhibitors of Epstein-Barr LMP1-induced NF-kappaB reporter; LMP1-induced NF-kappaB luciferase reporter cells, luminescence; inhibition, % at 12.5 µM; 350,000 compounds, 0.69% hits; AID 504558; in the data active means inhibition above about 41%; inconclusive means no clear call, values can overlap the other calls;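 further: 0% = neutral control wells and 100% = reference inhibitor control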
# LGR2 inh – Drosophila LGR2 receptor signaling inhibition | 380,000 compounds, 0.35% hits | HEK293 LGR2, CRE-luciferase, bursicon-stimulated, 4 h | inhibition, % at 9.99 µM;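 active means drop in luminescence signal, shown as inhibition above about 50% in the replicate tests, limit read from the data, passing the limit was not always enough; inconclusive means probably only some replicates passing the limit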;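 further: agonist challenge used bursicon conditioned medium at about half maximal strength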
# EWS-Fli inh – inhibitors of EWS/Fli oncoprotein transcriptional activity | A673 NR0B1-luciferase reporter, viability-normalised | inhibition, % at 12.6 µM | 350,000 compounds, 0.67% hits | AID 651661;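 active means mean inhibition of at least 50% after viability correction, with every replicate also passing that limit; inconclusive means mean reaches 50% but only one of two replicates passes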;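 further: firefly luciferase signal divided by Alamar Blue viability fluorescence both relative to DMSO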
# TWEAK Fn14 block – inhibitors of TWEAK-Fn14 interaction signaling; TWEAK-stimulated Fn14 reporter cells, luciferase luminescence, 8 h; inhibition, % at 10 µM; 360,000 compounds, 2% hits; in the data active means inhibition above about 50%
# * hit, by the source's call; ? = inconclusive; · = no result shown; ! = not confirmed by another sample.
SMILES,PAX8 inh HTS,TROY signal inh,EBV LMP1 NFkB,LGR2 inh,EWS-Fli inh,TWEAK Fn14 block
CS(=O)(=O)Nc1cccc(NC(=O)c2cccc3c(-c4cccnc4)coc23)c1,·,-2,·,·,·,15
Cc1ccc(S(=O)(=O)N(C)C[C@@H]2Oc3ccc(NC(=O)CCCCCC(=O)Nc4ccccc4N)cc3C(=O)N([C@@H](C)CO)C[C@H]2C)cc1,22,·,·,9,3,·
O=C(Nc1ccc(CN2CCOCC2)cc1)c1ccc(-c2ccc(Br)cc2)o1,·,53*,-1,-1,-1,28
Cc1ccc(NS(=O)(=O)c2cc(NC(=O)C(C)Oc3ccccc3)ccc2C)c(C)c1 (stereo not drawn),16,23,6,-6,·,11
Cc1oc(-c2ccoc2)nc1CN(CC1CCC(=O)N1)C(C)C (stereo not drawn),-2,6,5,·,3,1
CCOC(=O)c1cc2c(=O)n3cccc(C)c3nc2n(CC2CCCO2)c1=NC(C)=O (stereo not drawn),3,-20,5,·,-3,92*!
COc1ccc(OC)c(C(=O)/C=C/c2cccnc2)c1,72*,-16,13,7,32,27
CC(=O)Nc1ccc(NC(=O)c2ccc(-c3c(C)noc3C)c3ccoc23)cc1,-44,-23,·,12,1,0
O=C(O)c1ccccc1C(=O)N1CCN(Cc2ccc3c(c2)OCO3)CC1,-7,-9,·,-8,1,10
CCNC(=O)C[C@@H]1CC[C@@H]2[C@@H](COc3ccc(NC(=O)C4CCCCC4)cc3C(=O)N2C)O1,-5,·,·,9,-3,·
COc1ccc([C@H]2CC(=O)C=C(c3ccc4[nH]ccc4c3)C2)cc1OC,-17,53*,-4,-30,-9,-23
CCCOc1ccccc1C1CC(=O)Nc2cc3c(cc21)OCCO3 (stereo not drawn),·,48,4,·,·,55*
CCS(=O)(=O)c1ncc(Cl)c(C(=O)Nc2ccc(S(=O)(=O)N3CCCC(C)C3)cc2)n1 (stereo not drawn),102*,85*,21,8,·,96*
O=C(Cc1ccccn1)Nc1ccccc1,·,-18,-4,·,·,110*
COc1ccccc1S(=O)(=O)N[C@@H]1CC[C@@H](CCn2cc(C3CCCCC3)nn2)O[C@@H]1CO,-2,·,·,-6,2,·
CC1(C)Nc2ccccc2C(=O)N1c1ccc(Br)cc1,-92,-58,-30,·,-61,19
CCCNC(=O)N1CC2(C1)CN(C(C)=O)[C@@H](CO)c1c2c2ccc(OC)cc2n1C,·,·,·,3,-1,·
CCCCCCCCCCOC(=O)Cn1c(COc2ccc(OC)cc2)[n+](C)c2ccccc21,·,65*!,-4,·,·,62*
CCOc1ccccc1NC(=O)C(C)SCc1ccccc1 (stereo not drawn),36,20,-6,5,18,3
CCN(CC)S(=O)(=O)c1cc(NC(=O)CSc2nc3c(cc2C#N)C(=O)CC(C)(C)C3)ccc1C,·,46,17,25,·,55*
C=CC[C@]1(C(=O)N(C)C)COC(c2ccc(OCCCO)cc2)=N1,3,·,·,·,0,·
O=C(CC1CC1)N1CC2(C1)[C@@H](c1ccccc1)[C@H](CO)N2C(=O)c1cnccn1,·,·,·,5,-11,·
Cc1cccc(C#CC2=CC(=O)CC(C)(C)C2)c1,0,-45,-16,·,-12,-7
O=C(CN1c2ccccc2Sc2ccccc21)NNC(=S)Nc1ccc(Cl)cc1Cl,·,52*,3,·,·,-7
COc1ccc(NC(=O)N(C)C[C@H]2Oc3cc(C#CCC(C)C)ccc3S(=O)(=O)N([C@H](C)CO)C[C@H]2C)cc1,72*,·,·,3,-1,·
SMILES,PAX8 inh HTS,TROY signal inh,EBV LMP1 NFkB,LGR2 inh,EWS-Fli inh,TWEAK Fn14 block
CCN1C(=O)S/C(=C/c2ccc(Sc3nc4ccccc4[nH]3)o2)C1=O,4,32,24,8,6,79*
COc1ccc(NC(=O)N2C[C@H](O)COC[C@H]3O[C@H](CC(=O)NCc4ccccc4OC)CC[C@@H]32)cc1,-6,·,·,4,-14,·
CC(C)C(C)NC(=O)COc1ccc(Sc2ccc(OCC(=O)NC(C)C(C)C)cc2)cc1 (stereo not drawn),16,28,17,25,22,66*
CS(=O)(=O)Nc1ccc2c(c1)[C@@H]1C[C@H](CC(=O)N3CCOCC3)O[C@@H](CO)[C@@H]1O2,·,·,·,-16,2,·
CN(C)c1ccc(C=c2c3ccccc3n3c2cc(-c2ccccc2)[n+]3C)cc1,95*,53*,39,91*,-10,97*
S=c1[nH]nc(-c2ccncc2)n1/N=C/C(Cl)=C\c1ccccc1,-18,22,-17,-27,-47,81*
CCC(=O)Nc1sc(Cc2ccc3c(c2)OCO3)c(C)c1C(N)=O,-18,27,-6,-10,3,19
COc1ccc(N2C(=O)CC(c3cc(OC)c(OC)c(OC)c3)CC2=O)cc1,15,-7,-4,·,25,11
COc1ccc(NC(=O)CSc2ccc3ccccc3c2)cc1S(=O)(=O)N1CCCCC1,36,19,10,15,-24,59*
O=C(O)C/C(=C\c1ccc(N2CCOCC2)c([N+](=O)[O-])c1)c1nc2ccccc2s1,1,52*,-9,-24,-15,45
Cc1ccc(C(=O)O/N=C(\N)c2ccccc2)c(Cl)c1,53,82*,35,97*,75*,96*
COc1ccccc1-c1cc2nc(-c3ccccc3)cc(N3CCN(C(=O)c4ccco4)CC3)n2n1,86*,70*,34,89*,-24,98*
C[C@@H]1CCCCO[C@H](CN(C)Cc2ccc(C(F)(F)F)cc2)[C@@H](C)CN([C@@H](C)CO)C(=O)c2cc(NS(=O)(=O)c3ccccc3)ccc2O1,88*,·,·,23,24,·
O=C(C[C@@H]1C[C@@H]2c3cc(NC(=O)C4CCC4)ccc3O[C@@H]2[C@H](CO)O1)NCc1ccccc1,1,·,·,-5,-1,·
Cc1noc(C)c1S(=O)(=O)Nc1ccc2c(c1)C(=O)N([C@@H](C)CO)C[C@@H](C)[C@H](CN(C)C(=O)Nc1ccc(C(F)(F)F)cc1)OCCCC[C@@H](C)O2,66*,·,·,-16,19,·
CCCN(C)C[C@H]1OCCCC[C@@H](C)Oc2ccc(NS(=O)(=O)c3cn(C)cn3)cc2C(=O)N([C@H](C)CO)C[C@H]1C,-8,·,·,-13,4,·
Cc1ccc(/C=N/Nc2nc3ccccc3[nH]2)s1,-140,-57,-118,-84,·,50*
CCS(=O)(=O)Nc1ccc2c(c1)C(=O)N(C)[C@H]1CC[C@H](CC(=O)Nc3ccc(Cl)cc3)O[C@@H]1CO2,9,·,·,5,4,·
COc1cc(C2c3cc4c(cc3C3OC(=O)C2C3CO)OCO4)cc(OC)c1OC (stereo not drawn),76*,18,-2,-50,38,-18
